Measurements as given in PubChem BioAssay AID2599 (Sanford-Burnham Center for Chemical Genomics, 2010).
Out of some 330,000 compounds screened, about 5,800 (1.8%) were called active.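 How the source made its calls: active means inhibition above about 50% at the single tested dose (limit read from the data); inactive means the rest.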 The entries come from a sample that favours actives as a whole.

molecular target: Sentrin-specific protease 6 (Homo sapiens) (UniProt Q9GZR1); experiment: SENP6 protease inhibitors, primary screen, biochemical, luminescence, uHTS (AID 2599); conditions: Recombinant SENP6 catalytic domain, aminoluciferin luminescence; at 10 µM; active compounds read high;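 further: plate controls were DMSO wells with enzyme for no effect and DMSO wells lacking enzyme for full effect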
Sequence (Q9GZR1 628-1112 limits assumed): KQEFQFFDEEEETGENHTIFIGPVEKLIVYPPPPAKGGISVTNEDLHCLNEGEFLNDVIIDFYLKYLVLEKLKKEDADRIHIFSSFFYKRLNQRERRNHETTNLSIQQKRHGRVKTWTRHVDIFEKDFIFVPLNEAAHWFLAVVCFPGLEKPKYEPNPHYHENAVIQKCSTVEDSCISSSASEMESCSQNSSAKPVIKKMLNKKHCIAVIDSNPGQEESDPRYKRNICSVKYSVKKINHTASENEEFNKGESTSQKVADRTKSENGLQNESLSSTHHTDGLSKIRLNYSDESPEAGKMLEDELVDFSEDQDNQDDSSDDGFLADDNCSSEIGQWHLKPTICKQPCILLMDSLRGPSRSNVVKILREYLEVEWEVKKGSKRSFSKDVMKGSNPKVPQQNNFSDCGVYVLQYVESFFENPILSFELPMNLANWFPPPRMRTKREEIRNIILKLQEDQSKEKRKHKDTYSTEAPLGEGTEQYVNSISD

inhibition, active:
CC(C)Cc1cc(C(=O)Nc2cc(Br)ccc2O)no1 58.1%
COc1cccc(C(=O)Nc2ccc(NC(=O)c3ccco3)cn2)c1 64.1%
CNc1nc(Nc2ccc(C)c(Cl)c2)nc(N)c1[N+](=O)[O-] 99.7%
Brc1ccc(-c2nnc(-c3ccccc3)o2)o1 67.5%
Cc1cccc(/C(N)=N/OC(=O)c2ccccc2Cl)c1 86.2%
O=C(Nc1nnc(SCc2ccccc2)s1)c1ccco1 63%
O=C(O)c1cc(Cl)c(Cl)cc1C(=O)Nc1cccc2ncccc12 57%
COc1cccc(C(=O)Nc2nc3ccc(S(C)(=O)=O)cc3s2)c1 89.1%
O=c1c2c(nc3n1CCCCC3)sc1c(O)cccc12 51.8%
O=C(Nc1ccc(Cl)cn1)c1ccc2c(c1)OCCO2 76.8%
O=C(Nc1ccc2c(c1)CCC2)c1cccc(S(=O)(=O)Nc2ccccc2Cl)c1 58.9%
CC1=NN(C(N)=S)C(=O)C1N=Nc1cc(Cl)ccc1Cl (stereo not drawn) 67.7%
O=[N+]([O-])c1ccc2oc(-c3cccc(O)c3)nc2c1 65.4%
COc1ccc(C(=O)Nc2ccccc2C(=O)N/N=C/c2ccccc2OC)cc1 66.7%
O=C(O)c1ccc2c3c(cccc13)C(=O)N(OS(=O)(=O)c1ccccc1)C2=O 60.3%
Oc1ccc(N=Cc2sc3ccccc3c2Cl)cc1 65.7%
C/C(=N\NC(=O)CNc1cccc2ccccc12)c1ccc(Br)s1 77.3%
Brc1ccc(C2CC(c3ccccc3)=Nc3ccccc3N2)cc1 (stereo not drawn) 81.3%
CCOc1ccc(-c2nnc(-c3ccco3)o2)cc1 85%
O=C(Nc1nc2ccccc2s1)c1ccc2c(c1)OCO2 94.8%
COc1ccc(Nc2nc(-c3ccccc3)cs2)cc1 88.5%

inhibition, inactive:
O=C(Nc1ccc(-c2csc(Nc3cccc(C(F)(F)F)c3)n2)cc1)c1cccc(C(F)(F)F)c1 -9.78%
Cc1csc(NC(=O)c2ccc(C)s2)n1 0.083%
Cc1ccc(NC(=O)c2ccccn2)cc1S(=O)(=O)N1CCOCC1 -7.58%
O=C1CCC(=O)N(c2ccccc2)N1 -18.9%
CC(C(=O)NC1CCCCC1)N1C(=O)c2cccc3cccc1c23 (stereo not drawn) -3.48%
C=CCN(c1ccc(C(=O)Nc2cc(C)cc(C)c2)cc1)S(C)(=O)=O 7.58%
S=c1[nH]nc(-c2cc(-c3ccsc3)n[nH]2)n1-c1ccccc1 -13.8%
CCn1c(SCC(=O)NNC(=O)c2ccc(OC)cc2)nnc1C(C)C -13.3%
COc1ccc(C2=NOC3(CC(=O)N(c4ccc(Cl)cc4)C3=O)C2)c(OC)c1 (stereo not drawn) -7.66%
CCc1ccc(NC(=O)COC(=O)c2cccs2)cc1 8.32%
CSCCC(NC(=O)c1ccco1)C(=O)NCCc1ccc(F)cc1 (stereo not drawn) 5.31%
O=C(NC1CC1)c1ccc(-c2ccccc2)cc1 -15.5%
CC/C(=N\NC(=O)c1ccccc1Cl)c1ccc(Br)s1 3.9%
C/C(=N/NC(=O)CCc1ccccc1)c1ccco1 12.1%
CCc1ccc(-c2cc(C(=O)NCc3ccco3)c3ccccc3n2)s1 -10.2%
Brc1ccccc1C1N=C(c2ccccc2)NO1 (stereo not drawn) 38.9%
COc1cc(SC)ccc1C(=O)NNC(=O)C1COc2ccccc2O1 (stereo not drawn) -13.5%
CC(C)C(NC(=O)c1cccc(S(=O)(=O)N2CCOCC2)c1)C(=O)NCCc1ccccn1 (stereo not drawn) 0.86%
Cc1cc(C)c(S(=O)(=O)c2ccc(F)cc2C)c(=O)[nH]1 -7.65%
Cc1ccc(S(=O)(=O)N2CCN(C(=O)CN3C(=O)NC(C)(c4ccc(Cl)cc4)C3=O)CC2)c(C)c1 (stereo not drawn) -2.29%
Cc1cccc(-n2c(C)cc(/C=N\NC(=O)c3cccs3)c2C)c1 -11.3%
CC1(C)O[C@@H]2[C@H](O1)[C@@H](COS(=O)(=O)O)O[C@H]2n1ccc(=O)[nH]c1=O -11.6%
Cc1oc(-c2ccccc2Cl)[n+]([O-])c1C -2.99%
CC(=O)Nc1ccc(OC(=O)COc2ccc(Br)cc2)cc1 -9.28%
CN(Cc1c(F)cccc1Cl)C(=O)CNC(=O)c1ccc2c(c1)OCO2 -13.3%
CCNC(=S)N1CCN(S(=O)(=O)c2ccc(Cl)s2)CC1 -2.28%
O=C(c1ccco1)N1CCN(C(=O)c2cc(-c3ccccc3F)no2)CC1 4.97%
COc1ccc2nc(NC(=O)[C@@H]3CCCN3C(=O)c3cccs3)sc2c1 4.51%
Cn1ncc2c(NNC(=O)Cc3cccc4ccccc34)ncnc21 -8.95%
CS(=O)(=O)c1ccc2nc(NC(=O)c3ccc(Cl)nc3)sc2c1 0.381%
Cc1ccccc1NC(=O)C1CCN(C(=O)NC2CCCCC2)CC1 -18.9%
CC(C)(C)n1nc2c(c1NC(=O)c1cc3ccccc3o1)CSC2 2.49%
Cc1cc(O)c(NC(=O)c2ccc(C)c([N+](=O)[O-])c2)cc1C -1.6%
COc1cccc(Nc2nc(N)c([N+](=O)[O-])c(NCc3ccco3)n2)c1 -15.6%
Cc1[nH]n(C)c(=O)c1N=Nc1ccc(S(C)(=O)=O)cc1 -4.33%
CCOC(=O)[C@H]1CCC[C@@H](NS(=O)(=O)c2ccc(NC(C)=O)cc2)C1 4.75%
COCCNC(=O)CCCN1C(=O)c2ccccc2Sc2ncccc21 -28.9%
CCCc1ccc(OCC(O)CN2CCN(CCO)CC2)cc1 (stereo not drawn) 5.43%
CCCn1nc(C(=O)OCc2nc(N)nc(Nc3ccccc3C)n2)c2ccccc2c1=O -0.795%
NS(=O)(=O)c1ccc(-c2ccc(/C=C3\SC(=O)NC3=O)o2)cc1 -21.1%
CC1(C)CC(=O)C=C(NCCCN2CCCC2=O)C1 4.58%
O=S(=O)(c1ccc(Br)c2ccccc12)N1CCOCC1 -3.67%
Cc1ccc(NS(=O)(=O)c2ccc(-c3coc(C)n3)cc2)c(C)c1 -4.93%
Cc1onc(C(=O)Nc2ccc3c(c2)OCO3)c1[N+](=O)[O-] 0.864%
Cn1ncc(Br)c1C(=O)NCc1cccs1 -1.6%
O=C(c1ccc2ccccc2n1)N1CCN(c2ccccc2Cl)CC1 5.78%
COc1ccc(NC(=O)C2CCC(CNC(=O)[C@@H]3Cc4ccccc4CN3)CC2)cc1 (stereo partly drawn) -1.01%
O=C(CC1C(=O)NCCN1Cc1ccc(-c2ccccc2)cc1)NCc1ccncc1 (stereo not drawn) -5.88%
C=CCOc1ccc(Cl)cc1CNCCCN1CCOCC1 7.54%
Cc1csc(OCC(=O)Nc2ccc(C)c(C)c2)n1 -7.65%
CC(C)(C)C(=O)NCCCNc1ccc([N+](=O)[O-])cc1 -25.9%
Cc1cc2c(=O)n(C)c(SCC(=O)c3cc4ccccc4o3)nc2s1 15.6%
Cc1ccnc2nc(C(=O)Nc3nnc(-c4ccccc4)o3)nn12 7.14%
O=C(CN1CCN(S(=O)(=O)c2cccc(Cl)c2)CC1)N1CCCCC1 -12.8%
O=C(Nc1ccncc1)c1ccc([N+](=O)[O-])cc1Cl -18.8%
O=C(CSc1nn(-c2ccc(F)cc2)c(=S)s1)NC1CCS(=O)(=O)C1 (stereo not drawn) -6.03%
Cc1ccc2sc(NNC(=O)c3ccc4c(c3)OCCO4)nc2c1C 12.7%
COc1ccc2c(C)cc(SCC(=O)NCC3CCCO3)nc2c1 (stereo not drawn) 2.3%
COc1cccc(-c2nnc(SCCOc3ccc4c(C)cc(=O)oc4c3)o2)c1 -18.6%
C/C(=N\Nc1ncc(Cl)cc1Cl)c1cccs1 6.67%
CC(OC(=O)c1ccc(S(=O)(=O)N2CCOCC2)cc1)c1ccccc1 (stereo not drawn) -4.11%
C/C(=C\c1ccco1)C1Nc2cccc3cccc(c23)N1 -84.6%
O=C(COC(=O)CNC(=O)C1CCCCC1)NCc1ccccc1 4.4%
COc1cc(/C=N/NC(=O)c2ccc(N3CCCC3=O)cc2)ccc1O -7.53%
Cc1ccc(/C=N/NC(=O)c2sccc2OCc2ccc(F)cc2)cc1 -36.4%
CCC(C)CN1CCC(CO)(Cc2ccccc2Cl)CC1 (stereo not drawn) 8.24%
Oc1c(Br)cc(/C=N/NC(=S)NCC2CCCO2)cc1Br (stereo not drawn) -26.9%
CC(C)CNC(=O)c1cc(-c2ccc(Br)cc2)on1 -1.36%
Clc1ccccc1SCc1nc2ccccc2[nH]1 39.4%
Cc1ccc(NC(=O)CSCC(=O)Nc2sccc2C#N)cc1 0.055%
CC(=O)C(CC(=O)N1CCCC1)C(=O)Nc1ccc(Cl)cc1 (stereo not drawn) -4.11%
O=C(Nc1nnc(CCOCCOCCc2nnc(NC(=O)c3ccco3)s2)s1)c1ccco1 14.7%
COc1ccc2c(c1OC)C(=O)OC2Nc1nc(-c2ccccc2)cs1 (stereo not drawn) -5.84%
COC(=O)c1scc(C)c1NC(=O)CSc1ccc(Cl)cc1 -3.94%
COCc1nnc(NC(=O)c2ccc3c(c2)OCO3)s1 13.6%
C=CCC(NC(=O)Cc1ccccc1)C(=O)NCCC (stereo not drawn) -9.67%
O=C(Nc1ccn(Cc2ccccc2F)n1)c1ccc(COc2ccc(Cl)cc2Cl)o1 25.5%
